Laboratory results as given in PubChem BioAssay (NCI).
Compounds without any hit were thinned out: in the full panel of roughly 79,000, 15% have a hit. Calls of active or inactive are those of the source. Cut-off read from the data, not from the text of the source: active = growth inhibition above about 70%; inactive = the rest.

Key:
[1] = NCI Yeast Anticancer Drug Screen. Data for the rad52 strain (AID 147);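 note: 0% = growth of vehicle-treated control cultures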; details: S. cerevisiae rad52 mutant growth inhibition, stronger effect = higher value
In short: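 Here a repair-compromised yeast strain receives each compound; its growth is then quantified and normalised to vehicle-only controls.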

[2] = NCI Yeast Anticancer Drug Screen. Data for the wt1 strain (AID 149);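 note: 0% = growth of vehicle-treated wt1 cultures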; details: S. cerevisiae wt1 strain (SPY 50644) growth inhibition, stronger effect = higher value
In short: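 Readout: yeast growth inhibition, normalised to vehicle controls, in the wt1 strain exposed to test compounds.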

[3] = NCI Yeast Anticancer Drug Screen. Data for the rad50EPP+ strain (AID 151);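 note: 0% = growth of vehicle-treated control cultures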; details: S. cerevisiae rad50 mutant strain, stronger effect = higher value
In short: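 Read-out is yeast growth inhibition relative to vehicle; cells used were the rad50EPP+ strain.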

[4] = NCI Yeast Anticancer Drug Screen. Data for the mgt1 strain (AID 153); details: S. cerevisiae mgt1 mutant growth inhibition, stronger effect = higher value
In short: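 Measured: inhibition of mgt1 yeast growth by compound, normalized to vehicle-treated cultures.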

[5] = NCI Yeast Anticancer Drug Screen. Data for the rad50 strain (AID 155);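 note: 0% = growth of vehicle-only cultures of the same strain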; details: S. cerevisiae rad50 strain growth inhibition, stronger effect = higher value
In short: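 Compounds were tested on a yeast strain with an engineered DNA damage repair alteration; the reported value is growth inhibition normalised to vehicle treatment.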

[6] = NCI Yeast Anticancer Drug Screen. Data for the mec2-1 strain (AID 157); details: S. cerevisiae mec2-1 strain, stronger effect = higher value
In short: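 Using mec2-1 yeast: add compound, measure growth, express inhibition versus vehicle-treated cultures.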

[7] = NCI Yeast Anticancer Drug Screen. Data for the rad14 strain (AID 159);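 note: 0% = growth of vehicle-treated control cultures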; details: S. cerevisiae rad14 strain growth inhibition, stronger effect = higher value
In short: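 Compound-treated yeast with a defined DNA-repair lesion; growth inhibition normalised to vehicle-treated cultures.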

[8] = NCI Yeast Anticancer Drug Screen. Data for the sgs1 mgt1 strain (AID 161);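 note: 0% = growth of cultures given vehicle only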; details: S. cerevisiae sgs1 mgt1 strain, stronger effect = higher value
In short: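 Yeast cells carrying a defined DNA-repair defect were exposed to test compounds. Growth inhibition was measured relative to vehicle-treated controls.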

[9] = NCI Yeast Anticancer Drug Screen. Data for the CLN2oe strain (AID 163);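 note: 0% = growth of vehicle-only control cultures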; details: S. cerevisiae CLN2oe strain, stronger effect = higher value
In short: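 Whole-cell yeast growth assay. A strain engineered for altered cell-cycle control received compound, and inhibition relative to vehicle-treated cultures was recorded.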

[10] = NCI Yeast Anticancer Drug Screen. Data for the cln2 rad14 strain (AID 165);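 note: 0% = growth equal to vehicle treated cultures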; details: S. cerevisiae cln2 rad14 strain, stronger effect = higher value
In short: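 Yeast strain cln2 rad14, bearing defects in cell cycle control and DNA repair, serves as the test system; values reflect growth inhibition compared with vehicle.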

[11] = NCI Yeast Anticancer Drug Screen. Data for the bub3 strain (AID 167); details: S. cerevisiae bub3 mutant strain, stronger effect = higher value
In short: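 Growth of a checkpoint-deficient yeast mutant is measured after compound exposure. Values represent inhibition relative to vehicle.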

[12] = NCI Yeast Anticancer Drug Screen. Data for the wt2 strain (AID 169);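 note: 0% = growth of vehicle-treated yeast cultures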; details: S. cerevisiae wt2 strain growth inhibition, stronger effect = higher value
In short: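 Treated yeast vs. vehicle-treated yeast: growth inhibition determined.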

[13] = NCI Yeast Anticancer Drug Screen. Data for the mlh1 strain (AID 171);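 note: 0% = growth of vehicle-treated control cultures of the same strain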; details: S. cerevisiae mlh1 strain growth inhibition, stronger effect = higher value
In short: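 A yeast strain with a defined genetic lesion serves as the test organism. Cultures receive compound or vehicle, and growth is measured.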

[14] = NCI Yeast Anticancer Drug Screen. Data for the sgs1 strain (AID 173);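 note: 0% = growth of vehicle-only control cultures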; details: S. cerevisiae sgs1 mutant, stronger effect = higher value
In short: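 A genetically defined yeast mutant is incubated with the test compound, and its growth is compared to that of the same strain given vehicle.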

[15] = NCI Yeast Anticancer Drug Screen. Data for the mlh1 rad18 strain (AID 175); details: S. cerevisiae mlh1 rad18 strain growth inhibition, stronger effect = higher value
In short: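 Steps: expose repair-defective yeast to compound; measure growth; express inhibition against vehicle-treated controls.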

[16] = NCI Yeast Anticancer Drug Screen. Data for the rad18 strain (AID 177); details: S. cerevisiae rad18 mutant growth inhibition, stronger effect = higher value
In short: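 Measured value is growth inhibition of a yeast strain bearing a DNA repair alteration, referenced to vehicle-treated cells.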

[17] = at 5.0 µM (retest, dose inferred, filed as 0.5)
[18] = at 50.0 µM (retest, dose inferred, filed as 5.0)

Measured: growth inhibition

S=C(NCc1ccccn1)N/N=C/c1ccccn1
inactive: [3]; at 1.2 µM 34% | [3]; at 3.7 µM 63% | [5]; [17] 40% | [6]; [17] 33% | [8]; [17] 69% | [10]; [17] -1% | [11]; [17] -10% | [15]; [17] 5%
active: [1]; at 1.2 µM 98% | [1]; at 3.7 µM 99% | [1]; at 11.0 µM 99% | [1]; at 33.0 µM 99% | [1]; at 100.0 µM 98% | [2]; at 1.2 µM 98% | [2]; at 3.7 µM 98% | [2]; at 11.0 µM 99% | [2]; at 33.0 µM 99% | [2]; at 100.0 µM 99% | [3]; at 11.0 µM 87% | [3]; at 33.0 µM 93% | [3]; at 100.0 µM 96% | [4]; at 1.2 µM 97% | [4]; at 3.7 µM 98% | [4]; at 11.0 µM 99% | [4]; at 33.0 µM 99% | [4]; at 100.0 µM 99% | [5]; at 1.2 µM 97% | [5]; at 3.7 µM 98% | [5]; at 11.0 µM 98% | [5]; at 33.0 µM 98% | [5]; [18] 99% | [5]; at 50.0 µM 75.5% | [5]; at 100.0 µM 98% | [6]; at 1.2 µM 97% | [6]; at 3.7 µM 98% | [6]; at 11.0 µM 99% | [6]; at 33.0 µM 99% | [6]; [18] 99% | [6]; at 50.0 µM 84.2% | [6]; at 100.0 µM 99% | [7]; at 1.2 µM 98% | [7]; at 3.7 µM 99% | [7]; at 11.0 µM 99% | [7]; at 33.0 µM 99% | [7]; at 100.0 µM 99% | [8]; [18] 99% | [8]; at 50.0 µM 90.1% | [9]; at 1.2 µM 97% | [9]; at 3.7 µM 99% | [9]; at 11.0 µM 99% | [9]; at 33.0 µM 99% | [9]; at 100.0 µM 99% | [10]; [18] 99% | [10]; at 50.0 µM 89.7% | [11]; at 1.2 µM 94% | [11]; at 3.7 µM 98% | [11]; at 11.0 µM 99% | [11]; at 33.0 µM 99% | [11]; [18] 99% | [11]; at 50.0 µM 90.1% | [11]; at 100.0 µM 98% | [12]; at 1.2 µM 97% | [12]; at 3.7 µM 98% | [12]; at 11.0 µM 98% | [12]; at 33.0 µM 99% | [12]; at 100.0 µM 99% | [13]; at 1.2 µM 96% | [13]; at 3.7 µM 98% | [13]; at 11.0 µM 98% | [13]; at 33.0 µM 97% | [13]; at 100.0 µM 98% | [14]; at 1.2 µM 99% | [14]; at 3.7 µM 98% | [14]; at 11.0 µM 98% | [14]; at 33.0 µM 99% | [14]; at 100.0 µM 99% | [15]; [18] 99% | [15]; at 50.0 µM 90.7% | [16]; at 1.2 µM 98% | [16]; at 3.7 µM 98% | [16]; at 11.0 µM 98% | [16]; at 33.0 µM 98% | [16]; at 100.0 µM 99%
